From PubChem BioAssay
SRC2 inh – inhibits human steroid receptor coactivator 2; Q15596; HEK293 GAL4-SRC2 luciferase reporter, luminescence; inhibition, % at 9 µM; 0.17% of 370,000 active; AID 651957;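 active means inhibition above the mean inhibition of all tested compounds plus 3 SD, set per campaign, cut at about 52% in these data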
COUP-TFII inh – NR2F2 (human) inhibition, primary screen. inhibition, % at 8.6 µM. P24468. 0.7% of 370,000 active. AID 686940. HEK293T NGFI-A luciferase reporter, luminescence;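 active means inhibition above a per-plate cutoff, mean inhibition of test wells between control levels plus 3 SD, cut at about 38% in these data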;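 further: cells cotransfected with COUP-TFII expression vector driving the NGFI-A reporter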
LRH-1 inv ag – suppresses constitutive activity of human LRH-1; O00482; HEK293T StAR-luciferase reporter, LRH-1 transfected, 24 h; inhibition, % at 3.6 µM; 0.13% of 360,000 active; AID 602396;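 active means inhibition above the mean inhibition of all tested compounds plus 3 SD, cut at about 73% in these data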
Target sequence (O00482 whole entry, looked up): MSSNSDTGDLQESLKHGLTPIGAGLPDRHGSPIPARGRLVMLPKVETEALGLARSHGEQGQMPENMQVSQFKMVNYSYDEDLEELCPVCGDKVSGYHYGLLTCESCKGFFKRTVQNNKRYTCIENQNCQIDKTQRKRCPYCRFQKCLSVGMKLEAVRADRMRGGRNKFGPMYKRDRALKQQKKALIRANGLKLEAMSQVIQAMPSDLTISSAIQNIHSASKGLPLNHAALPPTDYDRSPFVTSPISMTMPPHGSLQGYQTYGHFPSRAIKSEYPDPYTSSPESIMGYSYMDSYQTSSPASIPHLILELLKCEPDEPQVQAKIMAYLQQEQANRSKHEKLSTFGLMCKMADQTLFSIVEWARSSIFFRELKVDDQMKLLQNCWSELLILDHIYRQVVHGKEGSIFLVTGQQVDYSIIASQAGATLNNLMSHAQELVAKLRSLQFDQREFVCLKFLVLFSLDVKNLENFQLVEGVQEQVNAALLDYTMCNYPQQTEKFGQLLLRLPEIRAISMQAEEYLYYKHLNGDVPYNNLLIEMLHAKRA
NCOA3 inh – inhibits human SRC3 coactivator; Q9Y6Q9; HEK293 GAL4-SRC3 luciferase reporter, luminescence; inhibition, % at 3.6 µM; 0.17% of 360,000 active; AID 588352;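 active means inhibition above a per-campaign cutoff, the mean of all compounds plus 3 SD, cut at about 60% in these data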;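 further: higher means less SRC3-driven luciferase light from the GAL4 reporter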
Efflux pump mplx – inhibitors of Candida antifungal efflux pumps expressed in yeast. S. cerevisiae Candida pump triplex, Nile Red efflux. inhibition, % at 10 µM. 0.44% of 330,000 active. AID 485275;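 active means plate passing quality check with inhibition over a set limit, or well fluorescence over plate mean plus 4 SD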;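 further: Nile Red retained in pooled yeast measured as flow cytometry median fluorescence; higher means more Nile Red kept so more efflux inhibition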
NCOA1 inh – inhibitors of human steroid receptor coactivator 1 (SRC1). Q15788. HEK293 GAL4-SRC1 luciferase reporter, luminescence. inhibition, % at 3.6 µM. 0.12% of 360,000 active;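 active means inhibition above the campaign mean plus 3 SD, with each screening campaign given its own cutoff, cut at about 60% in these data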
VP16 Luc counter – counter-screen for COUP-TFII antagonists: inhibitors of VP16; shares compounds with COUP-TFII inh; HEK293 Gal4-VP16 luciferase reporter, luminescence; inhibition, % at 8.5 µM; 25% of 2,500 active; AID 687007; in the data active means inhibition above about 13%
COUP-TFII conf – COUP-TFII (NR2F2) inhibition, confirmation assay. AID 687008. HEK293 NGFI-A luciferase reporter, luminescence. 45% of 2,500 active. inhibition, % at 8.5 µM. shares compounds with COUP-TFII inh;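 active means mean inhibition over three repeats above a set limit taken from the earlier primary screen, cut at about 38% in these data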
Each line names hits and unclear results; the compound was inactive in the other large screens (follow-up assays come after a bar, where shown). Hits are enriched below; roughly 1.2% of the tested compounds scored in any of these assays.

O=C1C(Cc2ccc(Br)cc2)SC(=Nc2ccccc2)N1c1ccccc1 (centres undefined)	none
COCCCn1nnnc1SCC(=O)N1c2ccccc2CC1C (centres undefined)	none
CCCOc1ccc(C(=O)Nc2ccc(CN3CCOCC3)cc2)cc1	none
Cc1ccc(-c2nc(CS(=O)CC(=O)NCCCN3CCN(Cc4ccccc4)CC3)c(C)o2)cc1 (centres undefined)	COUP-TFII inh 41.1 | VP16 Luc counter inactive | COUP-TFII conf inactive
CN(C(=O)c1cn(C)c2ccccc12)c1ccc(Oc2cccnc2)cc1	COUP-TFII inh 47.2 (no result: LRH-1 inv ag, NCOA3 inh, Efflux pump mplx, NCOA1 inh) | VP16 Luc counter inactive | COUP-TFII conf inactive
OCCCNc1ncnc2scc(-c3ccc(Cl)cc3)c12	COUP-TFII inh 38.3 | VP16 Luc counter inactive | COUP-TFII conf inactive
CN1CCN(c2ccc(CNC(=O)c3ccc(-c4ccnn4C)c4ccoc34)cc2)CC1	none (no result: Efflux pump mplx)
COc1ccc(-c2cn3c(C)c(C(=O)Nc4cccc(NC(C)=O)c4)sc3n2)cc1	COUP-TFII inh 59.1 | VP16 Luc counter inactive | COUP-TFII conf inactive
O=C(N/N=C/c1ccc([N+](=O)[O-])s1)c1ccccc1	COUP-TFII inh 37.9 | VP16 Luc counter 31.1 | COUP-TFII conf inactive
COCC(=O)OC1CCn2c1nc1c2C(=O)C(C)=C(NC(C)=O)C1=O (centres undefined)	SRC2 inh 73, COUP-TFII inh 72, LRH-1 inv ag 96, NCOA3 inh 88, NCOA1 inh 90 (no result: Efflux pump mplx) | VP16 Luc counter 50 | COUP-TFII conf 74
COc1ccc(-c2nc(-c3ccccn3)no2)cc1	SRC2 inh 74.8, COUP-TFII inh 83.3, NCOA3 inh 68.8 | VP16 Luc counter 60.4 | COUP-TFII conf 81.2
COc1ccc(C=Cc2ccc3ccccc3n2)c(OC)c1	COUP-TFII inh 47.5 (no result: Efflux pump mplx) | VP16 Luc counter inactive | COUP-TFII conf inactive
CCN(c1ccc(OC)cc1)c1ncnc2nc[nH]c12	COUP-TFII inh 38, NCOA1 inh 66 | VP16 Luc counter inactive | COUP-TFII conf inactive
Nc1ccc2c(c1)OC1(CCCC1)O2	SRC2 inh 66, COUP-TFII inh 65 | VP16 Luc counter inactive | COUP-TFII conf inactive
O=C(O)c1ccc(N=N/C(=N\Nc2ccc(C(=O)O)cc2)c2ccccc2)cc1	none
CNC(=S)N1CCN(C(=O)c2ccco2)CC1	none
Cc1cc(C(=O)NCCc2ccccc2)ccc1[N+](=O)[O-]	none
Cc1ccc(NC(=O)C2CCN(S(=O)(=O)c3c(C)noc3/C=C/c3ccco3)CC2)nc1	COUP-TFII inh 39.0 | VP16 Luc counter inactive | COUP-TFII conf inactive
CC(=O)c1cn(CC(=O)Nc2ccc(C)cc2C)c2ccccc12	COUP-TFII inh 50.3 | VP16 Luc counter 13.8 | COUP-TFII conf 53.8
CCOc1cc(C(=S)N2CCOCC2)ccc1OS(=O)(=O)c1ccc(NC(C)=O)cc1	COUP-TFII inh 48 | VP16 Luc counter inactive | COUP-TFII conf inactive
COc1cc(-c2coc3c(C(=O)Nc4ccc(C(C)C)cc4)cccc23)ccc1O	none (no result: Efflux pump mplx)
COc1ccc(CN2CCC(C(=O)Nc3ccc(Oc4ccccc4)nc3)CC2)cc1F	COUP-TFII inh 48 | VP16 Luc counter inactive | COUP-TFII conf inactive
CCOC(=O)N(C)[C@H]1C[C@H]2c3[nH]c4c(-c5cccc(C)c5)cccc4c3CCN2C[C@H]1[C@H](C)O	none (no result: LRH-1 inv ag, NCOA3 inh, Efflux pump mplx, NCOA1 inh)
CCOC(=O)c1cnc(-n2nc(C)cc2C)nc1NCCc1ccccc1	COUP-TFII inh 48 | VP16 Luc counter inactive | COUP-TFII conf inactive
CCc1ccc(/C=C/c2c[nH]c3ccccc23)[n+](CC)c1	COUP-TFII inh 40.3 | VP16 Luc counter inactive | COUP-TFII conf 38.4
CCOC(=O)c1cnc(-n2nc(C)cc2C)nc1NC1CCCC1	COUP-TFII inh 44 | VP16 Luc counter inactive | COUP-TFII conf 56
CC(C)(C)c1ccc(C(=O)NNc2cc(N3CCCCC3)nc(N3CCCCC3)n2)cc1	none
Cc1ccc(N(C(C)C(=O)N2CCCC2)S(C)(=O)=O)cc1 (centres undefined)	none
C=CCNC(=S)NNC(=O)c1ccccc1OCC	none
Cc1cc(Cl)ccc1NC(=O)/C=N/O	none
COc1ccc(-c2cn3c(C)c(C(=O)Nc4ccncc4)sc3n2)cc1	COUP-TFII inh 47.2 | VP16 Luc counter inactive | COUP-TFII conf inactive
CC(C)CCC1(C)NC(=O)N(CC(=O)Nc2ccc3c(c2)OCCO3)C1=O (centres undefined)	none
CCn1cc(C(=O)NCc2cccc(F)c2)c(=O)c2cc(F)c(N3CCN(C(=O)c4ccco4)CC3)cc21	COUP-TFII inh 38.3 | VP16 Luc counter inactive | COUP-TFII conf inactive
CCN=C1NN=C(c2cc(C)n(Cc3ccco3)c2C)CS1	SRC2 inh 71.3, COUP-TFII inh 72.9, NCOA3 inh 61.7 | VP16 Luc counter 20.8 | COUP-TFII conf 91.5
S=C(NCc1ccccc1)Nc1cccc2cnccc12	COUP-TFII inh 57 | VP16 Luc counter inactive | COUP-TFII conf inactive
CN(C)CCCNS(=O)(=O)c1ccc(N2CCN(Cc3ccc4c(c3)OCO4)CC2)c([N+](=O)[O-])c1	COUP-TFII inh 40.4 | VP16 Luc counter inactive | COUP-TFII conf inactive
COC(=O)[C@@]1(C)[C@H]2C(=O)N(Cc3ccccc3)C(=O)[C@H]2[C@H]2CN=C(SCc3ccc(Cl)cc3)N21	none
Cc1ccc(CN2CCCCC(NC(=O)c3ccc(F)cc3)C2=O)cc1 (centres undefined)	none (no result: LRH-1 inv ag, NCOA3 inh, Efflux pump mplx, NCOA1 inh)
CN(Cc1ccccc1)C(=O)c1ccc(NC(=O)Cc2cccc(NC(=O)C3CCCN(C(=O)CCc4ccccc4)C3)c2)cc1 (centres undefined)	COUP-TFII inh 43.9 | VP16 Luc counter inactive | COUP-TFII conf inactive
COc1ccc(NS(=O)(=O)c2ccc(NC(=O)c3ccc(CN4CCOCC4)cc3)cc2)cc1	COUP-TFII inh 63.9 | VP16 Luc counter inactive | COUP-TFII conf 51.9
Cc1cc(C(=O)CN2C(=O)c3ccccc3S2(=O)=O)c(C)n1CC1CCCO1 (centres undefined)	SRC2 inh 88, COUP-TFII inh 93, LRH-1 inv ag 89, NCOA3 inh 88, NCOA1 inh 80 | VP16 Luc counter 86 | COUP-TFII conf 96
Cc1[nH]nc2ncc(C(=O)c3ccccc3O)cc12	COUP-TFII inh 37.7 | VP16 Luc counter 14.9 | COUP-TFII conf inactive
Cc1cccc(-n2ncc3c(N(CCO)CCO)ncnc32)c1	none
CC(=O)Nc1ccc(NC2=C/C(=N/S(=O)(=O)c3cccs3)c3ccccc3C2=O)cc1	COUP-TFII inh 50, NCOA3 inh 80 | VP16 Luc counter 17 | COUP-TFII conf inactive
NC(=O)c1ccccc1OCC(=O)NS(=O)(=O)c1ccccc1	none
O=C(COC(=O)c1cc(S(=O)(=O)N2CCOCC2)ccc1F)NCc1ccc2c(c1)OCO2	COUP-TFII inh 47.0 | VP16 Luc counter inactive | COUP-TFII conf inactive
